Results: PubChem BioAssay AID1508600 (Functional Genomics Laboratory (NCATS/FGL), 2020)
About 3,700 (7%) of roughly 53,000 sequences were called active. This is one part of a sample in which actives are shown more often than they occur. Unmarked numbers belong to inactive results.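 Rule for the calls: active = gene knockdowns whose robust z-score for IL-1 alpha signal is at least 2 or at most -2, so actives lie on both sides; inactive = the rest.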

Test: Components of the Cytosolic LPS Sensing Pathway: Gene Identification via Genome-wide siRNA Screen;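 note: robust z of the log signal after scaling to non-targeting control siRNA wells of the plate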
Details: RAW264.7 macrophages, IL-1a HTRF, actives lie on both sides, screened at 100 nM (by protocol), cells primed 5 h with Pam3CSK4 first
Outline: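 Cells (RAW264.7, 1×10^4 per well) were transfected with siRNA at 100 nM and cultured 48h at 37 degrees C. Pam3CSK4 was added for 5 hours; LipidA transfection followed for 24 hour. IL-1a was then measured by HTRF.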

In order of rising z-score:
1. GGUAUAUGUCACCAUACUCTT against Phxr2  -1.99
2. CCUCAUGUCUGGCAUCUUGTT against Egr4  -1.7
3. GCCAUCGAUACCACAACACTT against Slfn8  -1.61
4. GGAGCUCUUCCAGUUGUUUTT against Khk  -1.51
5. GCAUUUAAGGACCUUGUAATT against Olfr813  -1.5
6. GGCUUCAAAGGCAAAGUUCTT against Fbf1  -1.5
7. GGCGUAACCUAACAUGGGATT against Clec1b  -1.35
8. GGAAAAUCCCUGUGUCCGATT against Spdye4a  -1.34
9. GGCAUUGUGAAAUCCUAUUTT against Lhx5  -1.31
10. GGUUGAACUCAAAGUAAAGTT against Preb  -1.18
11. GCAUAUGGAGCAACUUGCUTT against Dsg1c  -1.17
12. GGCCUAUGCGAAAAUCUGUTT against Camk2b  -1.14
13. CCAAUAUCUCCAAAUAGAATT against Atp8b1  -0.974
14. GCAGGAGGUUUAUACAGCCTT against Spata5  -0.969
15. CCGACAGACUCACAUACUGTT against Trex1  -0.942
16. CCACAAUUACCCAGUAUGATT against Olfr498  -0.939
17. GGUCUUCUUUGAUGUGAGGTT against Ppic  -0.832
18. GGAAAUUCUGGCAUAAAUUTT against Cd86  -0.732
19. GGAUGAAAACACUGAAUACTT against Olfr644  -0.714
20. CCAUAUGUGAUUUGUCUUGTT against Cacnb2  -0.706
21. GCUACGAGAUUCUUGUUGCTT against Taar3  -0.615
22. GGACAUCAUUACAAAGAUGTT against Rgs6  -0.608
23. GGGUUUCCUUAUGAGAAAGTT against Mien1  -0.606
24. GGCAACAUUAGAAGACAGUTT against Tfb1m  -0.591
25. GGACAAGGCCCUCAUGAUUTT against Nek8  -0.468
26. GCACGAGGAUUCAGAUAUCTT against Gusb  -0.449
27. CCUUCAACCUUCGAGAUACTT against Kcnh2  -0.417
28. GGUUAGAGAUCUUUUGAAATT against St14  -0.333
29. GGUGUCAGCUUACCAUUCATT against Triap1  -0.329
30. GGUGCAAAGCUUGAAAAUGTT against Gpr150  -0.324
31. GGUAUUUUGACCGAAUCAATT against Add3  -0.294
32. GGUGAUGAUCCCAUGGGUUTT against Ube2g2  -0.289
33. GCUCAAUUGUGGAGCAGUCTT against Cd5l  -0.247
34. GCGAGUGCUUGGCUAUUAUTT against Ckap2  -0.234
35. GCGCAAAGUCGAAUCCAGUTT against Vgll1  -0.156
36. GCAACAAUUCUAACAGCUGTT against Lhfpl5  -0.138
37. GGGACAGAUACAGUUCAUGTT against Zan  -0.114
38. GCCUAUUCGAAUUUGGGAATT against Ogt  -0.0977
39. GGCUCCAGUAAUUGAUAAATT against Sycp3  -0.0955
40. GGGCAUUGUUGUUUCUAUUTT against Lhfp  -0.0841
41. GCUCCUCACUUAUUGCCCATT against Zfp354b  -0.0805
42. GGGCUGCUGCUUAGCAAUCTT against Egln3  -0.0783
43. GGAGAGGAGACACAUCAGUTT against Gnpat  -0.067
44. GGAAAUGACGAGAAGAAAGTT against Mapt  -0.0597
45. GGGCUCUGUGGAAAUCAUGTT against Rnf187  -0.043
46. GCCUUUGUGAGGAUUAAACTT against Fam83f  -0.000611
47. GGUCCAUCAGGAAAAUCAATT against Obox6  0.0445
48. GCCUUCCACUACCUUACGUTT against Kcnk3  0.067
49. GGGCACAAAGAUAUGAAUATT against Lgals3bp  0.147
50. CCUAAGGUACCAUUUUAAATT against Clp1  0.225
51. GCUUCGAGAGUCAACUAUGTT against Mecom  0.232
52. GGCUGUGAAUCUGAAGAGCTT against Chrna6  0.241
53. GGAGGCUGUCUGUCUAAUATT against Trim39  0.25
54. GCAUGUGCUAUAAUGAUCATT against Gm5444  0.256
55. GGCUAAUGAAGCACGCAGATT against Tspan33  0.264
56. GGUGAACCUCAAUAAUAUCTT against Tmod4  0.274
57. CCUUGCAUUACUUCUAAAUTT against Aff2  0.29
58. GCACAGAGUCUAGUGUUUATT against Ube2j2  0.325
59. GGCAUAAACCACUUCCAGCTT against Dedd2  0.342
60. GGAACGAAUGAAAAGACUUTT against Tpp2  0.35
61. CCAAAACGUGCAACACAAUTT against Cops6  0.37
62. GGAUGAGCAGAUGCUCCAATT against Mtmr7  0.451
63. GGAAGCACGUUGGAAGGAUTT against Olfr845  0.461
64. CCUGACAGCACUUUGUGGATT against Arhgef4  0.481
65. GGUUGCUAUGAUUUUUGUUTT against Itsn1  0.52
66. CCAAUCAACCCUCUAAGCATT against Nphp4  0.576
67. GGCGUGUCUUGAUAGAAAUTT against Tesmin  0.652
68. GGAUGGAGAAGUUUACUACTT against Yap1  0.714
69. CCAGCAUUAUCCAUAUCAATT against Nat2  0.786
70. GGAGUGAAAUAUGGAGUUGTT against Dhrs7b  0.787
71. CCAAAUUGCUGACUUAUUCTT against Ccna2  0.794
72. CCACGUAGGUAAGUGUAGGTT against Oard1  0.81
73. GGUGGUAGCUUUGUACUUUTT against Nxnl2  0.829
74. GGAAGUGAGAAGAUGGAUATT against Fam163b  0.93
75. GGAUCGAAUCUUUACCUAUTT against Col9a1  0.932
76. GCUUCCAGUCAGUGGUUACTT against Rara  1.07
77. GGGAAAUCCGAUAUUCCCUTT against Lats2  1.1
78. GGAGGGUGAAGAGAAUGGUTT against R3hdm2  1.14
79. CCCUUCUCACUAACAUACATT against Dach1  1.18
80. GGAGUUUGACUCAAUAUCATT against Napb  1.24
81. GGCCAAAGUCCAUUCAUUCTT against Olfr1120  1.31
82. GGAGCAAGGCUACAUUUUUTT against Itih3  1.36
83. GGGAAAUGGAAAGCAUUCUTT against Olfr374  1.41
84. GGUCUCAGACACCUGACUCTT against Opa3  1.53
85. CGCUCCAUUGCUCAGUAUUTT against Vtn  1.63
86. GGGUGCCUACUUGAUCCUUTT against Hgh1  1.63
87. GGACUGAAGAAGUGUGUGGTT against Scgb3a2  1.66
88. GGCCAUGAUUGUGUUUCAGTT against Tspan8  1.76
89. GGAAUGUAAGAACCCUUGCTT against Adam19  1.77

With GGGAGCAAACGAGAAGAUATT against Gjd2 the z-score was 4.09 (active).
For CGAUUUCCCAAGUUAUUACTT against Nxf1, the z-score was -2.26 (active).
In the case of GGAGAAAAGGGUGCUGAAGTT against Ybx3, the z-score was 2.85 (active).
For GGCUGAAAGUGAAGAAACGTT against Srp68, the z-score was -2.11 (active).
With GGUUUGUUUGUUUUUUGGUTT against Ajuba the z-score was 2.96 (active).
For GAUCUUAGCUGUGUGUGUGTT against Pf4, the z-score was -2.57 (active).
For GGUGAGGUAGGUUACUCAGTT against Reps1, the z-score was -2.16 (active).
With GGAUCUCCUGCUUGAACUGTT against Adam33 the z-score was 2.79 (active).
With GGUGCAUGUCUUCAUCCACTT against Rnase12 the z-score was 3.04 (active).
For GGCAUGAAGUUUGAAGCCATT against Cnnm2, the z-score was -2.47 (active).
With GCAAUGUGAGAAUUUUAACTT against Psg26 the z-score was 2.03 (active).
In the case of GGUUUGUGACAUUAUCUGCTT against Wrnip1, the z-score was 2.36 (active).
For GGCAGCAGAGAAGAAAGCCTT against Pld3, the z-score was -3.16 (active).
In the case of CGACCUAUUAGAGAGCAACTT against Zfp248, the z-score was 2.58 (active).
In the case of GGCGGUUUUAGUGAAUAACTT against Golm1, the z-score was 2.17 (active).
In the case of GGAAGACACACAGUACAUGTT against Rfx2, the z-score was 2.92 (active).
With CCAUCAGGACUCGUGAAUGTT against Fign the z-score was -2.09 (active).
With GGAGUUUACUGAGUUUUAGTT against Prkaca the z-score was 4.49 (active).
For GGCCUUCCAUACUACAACUTT against Zfp595, the z-score was 2.2 (active).
In the case of GCUCGAGUACCUGUACCUATT against Elfn1, the z-score was 3.11 (active).
